Experimental data as given in PubChem BioAssay (Tox21).
Values joined by “and” are separate entries in the source; they are usually repeats but may differ in a detail not shown here. Equal values may be shown once. Values without a mark were called inactive. Results filed as inconclusive are left out. Entries that show only a call come without a potency. Active and inactive are the calls of the source. Calls come from the whole dose curve; as a rule, active = well fitted curve in the direction sought with a large enough effect in the repeat runs; inconclusive = weak or mixed curves; inactive = no such curve, though single readings can be large; an effect the other way counts as inactive or inconclusive.

How the values were obtained:
[1] = Caspase-3/7 induction in HepG2 cells by small molecules, qHTS assay (AID 1346978); note: nearly all actives have a fitted effect of over 15% in size
How it was run: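 Wild-type HepG2 cells, 2,000/well, settled 5 hr at 37 C and 5% CO2, then compound-treated for 17 hr; caspase-3/7 activity read by luminescent Caspase-Glo 3/7 after 30 min at room temperature.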

[2] = Caspase-3/7 induction in CHO-K1 cells by small molecules, qHTS cell viability counter screen (AID 1346979); note: nearly all actives have a fitted effect of over 35% in size
How it was run: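 Wild-type CHO-K1 cells (1,500/well) treated with compound after 5 h plating; after 16 h at 37C, viability read as CellTiter-Fluor fluorescence following 1 h reagent incubation, in the same wells as the caspase read.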

[3] = Caspase-3/7 induction in CHO-K1 cells by small molecules, qHTS assay (AID 1346980); note: nearly all actives have a fitted effect of over 15% in size
How it was run: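 Wild-type CHO-K1 cells exposed to compounds for 17hr at 37 C, 5% CO2. Caspase-3/7 activity then measured by Caspase-Glo 3/7 luminescence after 30min at room temperature.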

[4] = Caspase-3/7 induction in HepG2 cells by small molecules, qHTS cell viability counter screen (AID 1346981); note: series mostly up to about 92 µM; nearly all actives have a fitted effect of over 30% in size
How it was run: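 Wild-type HepG2 cells (2,000/well) were allowed to settle for 5 hr at 37 C, 5% CO2, then dosed with compounds in DMSO by pin transfer. After 16 hr at 37 C, CellTiter-Fluor was added and fluorescence read 1 hr later.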

[5] = target: Nuclear receptor subfamily 1 group I member 2 (Homo sapiens) (UniProt O75469); experiment: Human pregnane X receptor (PXR) small molecule agonists, qHTS assay (AID 1346982); note: nearly all actives have a fitted effect of over 35% in size; note: potency is the fitted concentration of half-maximal effect
Chain of Nuclear receptor subfamily 1 group I member 2 (Homo sapiens) (O75469 whole entry, looked up): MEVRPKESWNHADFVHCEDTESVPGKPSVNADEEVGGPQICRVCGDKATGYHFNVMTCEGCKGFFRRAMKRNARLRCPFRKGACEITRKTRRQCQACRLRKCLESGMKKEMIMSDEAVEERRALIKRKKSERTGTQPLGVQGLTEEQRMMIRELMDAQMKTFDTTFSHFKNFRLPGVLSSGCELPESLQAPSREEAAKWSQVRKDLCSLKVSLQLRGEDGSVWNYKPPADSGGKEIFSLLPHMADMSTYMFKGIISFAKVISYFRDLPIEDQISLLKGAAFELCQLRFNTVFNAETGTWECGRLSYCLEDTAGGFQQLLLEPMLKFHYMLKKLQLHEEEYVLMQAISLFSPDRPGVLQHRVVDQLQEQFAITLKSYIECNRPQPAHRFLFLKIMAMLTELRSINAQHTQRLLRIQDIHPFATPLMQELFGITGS
How it was run: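 PXR-Luc HepG2 cells (CYP3A4 promoter-driven luciferase) were seeded in medium with 5% charcoal-stripped FBS, left 5 hr at 37 C, then exposed to compounds in DMSO for 24 hr. Luminescence was read after ONE-Glo addition.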

[6] = target: Nuclear receptor subfamily 1 group I member 2 (Rattus norvegicus) (UniProt Q9R1A7); experiment: Rat pregnane X receptor (rPXR) activation by small molecules, qHTS assay (AID 1346983); conditions: rPXR luciferase reporter cells, One-Glo luminescence, 24 h; max activation: hits give high values; note: nearly all actives have a fitted effect of over 20% in size
Chain of Nuclear receptor subfamily 1 group I member 2 (Rattus norvegicus) (Q9R1A7 whole entry, looked up): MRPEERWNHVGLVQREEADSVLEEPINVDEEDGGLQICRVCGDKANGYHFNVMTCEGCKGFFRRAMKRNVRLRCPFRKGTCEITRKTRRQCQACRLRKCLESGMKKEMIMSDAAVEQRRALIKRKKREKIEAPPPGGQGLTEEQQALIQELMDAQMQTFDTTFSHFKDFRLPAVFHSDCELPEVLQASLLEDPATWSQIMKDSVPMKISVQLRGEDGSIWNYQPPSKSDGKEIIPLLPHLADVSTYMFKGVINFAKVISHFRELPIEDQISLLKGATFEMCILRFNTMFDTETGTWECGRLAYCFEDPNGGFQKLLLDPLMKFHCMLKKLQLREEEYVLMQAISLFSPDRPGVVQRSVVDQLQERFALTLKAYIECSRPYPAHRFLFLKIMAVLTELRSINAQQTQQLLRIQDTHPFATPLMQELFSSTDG
How it was run: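 Cell-based rPXR activation assay: rPXR cells, 2,000 per well, rested 5hr at 37 C, then exposed to compounds in DMSO for 24 hr at 37 C. Luciferase activity read by One-Glo luminescence after 30 min at room temperature.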

[7] = target: Nuclear receptor subfamily 1 group I member 2 (Homo sapiens) (UniProt O75469); experiment: CYP3A4 induction through human pregnane X receptor (PXR) by small molecules, qHTS assay (AID 1346984); note: nearly all actives have a fitted effect of over 40% in size
How it was run: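 DPX-2 cells (HepG2 co-transfected with PXR and CYP3A4 promoter-luciferase) treated with compounds 24 h at 37C; luciferin-IPA CYP3A4 substrate 3uM final added for 3 h, then One-Glo; luminescence read. qHTS format.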

[8] = target: Nuclear receptor subfamily 1 group I member 2 (Homo sapiens) (UniProt O75469); experiment: Human pregnane X receptor (PXR) activation by small molecules, qHTS assay (AID 1346985); note: nearly all actives have a fitted effect of over 40% in size
How it was run: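 DPX-2 cells (HepG2 co-transfected with a PXR response element and a CYP3A4-promoter luciferase construct) were seeded at 2,000 per well, rested 5 hr at 37C, then exposed to DMSO-dissolved compounds for 24 hr. Activation was read as luciferase luminescence.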

[9] = target: Cytochrome P450 2D6 (Homo sapiens) (UniProt P10635); experiment: Cytochrome P450 Family 2 Subfamily D Member 6 (CYP2D6) small molecule antagonists: luciferase reporter qHTS assay (AID 1671196); note: nearly all actives have a fitted effect of over 50% in size; note: potency is the fitted concentration of half-maximal effect
Chain of Cytochrome P450 2D6 (Homo sapiens) (P10635 whole entry, looked up): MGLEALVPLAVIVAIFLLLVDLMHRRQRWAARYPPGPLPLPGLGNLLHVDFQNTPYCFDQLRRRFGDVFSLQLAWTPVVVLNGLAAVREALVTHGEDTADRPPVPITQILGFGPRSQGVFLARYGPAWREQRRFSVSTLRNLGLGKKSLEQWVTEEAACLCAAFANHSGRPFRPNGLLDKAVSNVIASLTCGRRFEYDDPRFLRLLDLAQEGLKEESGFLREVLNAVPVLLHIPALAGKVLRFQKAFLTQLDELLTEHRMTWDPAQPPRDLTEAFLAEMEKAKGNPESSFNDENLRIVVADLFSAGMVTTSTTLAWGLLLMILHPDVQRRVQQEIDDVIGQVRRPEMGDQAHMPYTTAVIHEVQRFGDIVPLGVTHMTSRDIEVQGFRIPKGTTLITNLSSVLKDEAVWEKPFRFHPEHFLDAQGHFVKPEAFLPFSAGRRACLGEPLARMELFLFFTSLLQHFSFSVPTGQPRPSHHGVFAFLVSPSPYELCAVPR
How it was run: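 CYP2D6 enzyme–substrate mix was held with compound for 10 min at room temperature, then NADPH regeneration solution was added and the reaction ran 1 h at room temperature. Luciferin product was detected by luminescence after 20 min with detection reagent.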

[10] = target: Cytochrome P450 2C19 (Homo sapiens) (UniProt P33261); experiment: Cytochrome P450 Family 2 Subfamily C Member 19 (CYP2C19) small molecule antagonists: luciferase reporter qHTS assay (AID 1671197); note: nearly all actives have a fitted effect of over 65% in size; note: potency is the fitted concentration of half-maximal effect
Chain of Cytochrome P450 2C19 (Homo sapiens) (P33261 whole entry, looked up): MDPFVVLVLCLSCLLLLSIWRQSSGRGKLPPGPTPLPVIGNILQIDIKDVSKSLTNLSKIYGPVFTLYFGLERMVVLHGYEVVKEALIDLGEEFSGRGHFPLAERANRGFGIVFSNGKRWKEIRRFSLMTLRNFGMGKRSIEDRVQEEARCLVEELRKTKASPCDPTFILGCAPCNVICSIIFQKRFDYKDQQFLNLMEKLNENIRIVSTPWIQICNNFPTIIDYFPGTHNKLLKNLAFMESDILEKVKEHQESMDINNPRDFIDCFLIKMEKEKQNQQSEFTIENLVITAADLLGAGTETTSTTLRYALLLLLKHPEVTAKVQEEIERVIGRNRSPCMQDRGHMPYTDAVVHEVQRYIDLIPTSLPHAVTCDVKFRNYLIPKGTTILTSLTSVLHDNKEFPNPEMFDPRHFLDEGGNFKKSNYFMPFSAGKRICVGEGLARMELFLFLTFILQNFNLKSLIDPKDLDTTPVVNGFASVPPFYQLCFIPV
How it was run: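 Luminescent readout of CYP2C19 activity: luciferin product detected 20 min after adding detection reagent. Before that, compound and enzyme-substrate mix preincubated 10 min at room temperature; NADPH-regenerating system started a 1 h, 37C reaction. Ketoconazole as positive control.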

Structure (SMILES) | Potency [1] | Potency [2] | outcome [3] | Potency [4] | Potency [5] | max activation [6] | Potency [7] | Potency [8] | Potency [9] | Potency [10]
C=CC(=O)O | inactive | inactive | inactive | inactive | inactive | -1.96% | inactive | inactive | inactive | –
CCCCOCCOC(=O)c1cccnc1 | inactive | inactive | inactive | inactive | inactive | – | – | – | – | –
CC(C)(C)NCC(O)COc1cccc2c1C[C@H](O)[C@H](O)C2 (stereo not given in full) | inactive | inactive | inactive | inactive | inactive | -1.94% | inactive | inactive | inactive | inactive
COc1ccc(C(=O)NCc2ccc(OCCN(C)C)cc2)cc1OC | inactive | inactive | inactive | inactive | inactive | -0.841% | inactive | inactive | inactive | inactive
CCOC(=O)c1c(N)sc2c1CCN(Cc1ccccc1)C2 | inactive | inactive | inactive | inactive | inactive | -1.17% | inactive | inactive | 21.9 nM (active) | 871 nM (active)
O=C(NC(Cc1cc(=O)[nH]c2ccccc12)C(=O)O)c1ccc(Cl)cc1 (stereo not given) | inactive | inactive | inactive | inactive | inactive | -0.429% | inactive | inactive | inactive | inactive
CC[C@H]1OC(=O)[C@H](C)[C@@H](O[C@H]2C[C@@](C)(OC)[C@@H](O)[C@H](C)O2)[C@H](C)[C@@H](O[C@@H]2O[C@H](C)C[C@H](N(C)C)[C@H]2O)[C@](C)(O)C[C@@H](C)CN(C)[C@H](C)[C@@H](O)[C@]1(C)O | inactive | inactive | inactive | inactive | inactive | – | – | inactive | inactive | inactive
CCCCCC | inactive | inactive | inactive | inactive | – | – | – | – | – | –
O=C1CC[C@@H](C(=O)O)N1 | inactive | inactive | inactive | inactive | inactive | -5.25% | inactive | inactive | – | inactive
O=NN(CCCl)C(=O)NCCCl | inactive | inactive | inactive | inactive | – | – | – | – | – | –
Cc1ccc(S(=O)(=O)NC(=O)NC2CCCCC2)cc1 | inactive | inactive | inactive | inactive | inactive | -5.99% | inactive | inactive | inactive | inactive
CCNc1nc(N)nc(Cl)n1 | inactive | inactive | inactive | inactive | inactive | – | – | – | – | –
CC(=O)N[C@@H](Cc1ccc(O)cc1)C(=O)O | inactive | inactive | inactive | inactive | inactive | -1.6% | inactive | inactive | inactive | inactive
CC[C@@H](CO)NCCN[C@@H](CC)CO | inactive | inactive | inactive | inactive | inactive | 2.2% | inactive | inactive | inactive | inactive
CC(C)(C)CCCCCCOC(=O)c1ccccc1C(=O)OCCCCCCC(C)(C)C | inactive | inactive | inactive | inactive | 61200 nM (active) | – | – | – | inactive | –
CCN(CC)CCOC(=O)C(c1ccccc1)c1ccccc1 | inactive | inactive | inactive | inactive | inactive | 0.131% | inactive | inactive | 2750 nM (active) | 21900 nM (active)
Cc1cn([C@H]2C[C@H](F)[C@@H](CO)O2)c(=O)[nH]c1=O | inactive | inactive | inactive | inactive | inactive | -7.91% | inactive | inactive | – | inactive
CC(O)Cn1cnc2c1c(=O)n(C)c(=O)n2C (stereo not given) | inactive | inactive | inactive | – | – | – | – | – | – | –
O=C(O)CNC(=O)c1ccccc1I | inactive | inactive | inactive | inactive | inactive | 0.066% | inactive | inactive | inactive | –
CCN(CC)C(=O)N1CCN(C)CC1 | inactive | inactive | inactive | inactive | inactive | -2.03% | inactive | inactive | inactive | inactive
CC(=O)Oc1cccc(O)c1 | inactive | inactive | inactive | inactive | inactive | -5.99% | inactive | inactive | inactive | inactive
CC[C@H]1OC(=O)[C@H](C)[C@@H](O[C@H]2C[C@@](C)(OC)[C@@H](O)[C@H](C)O2)[C@H](C)[C@@H](O[C@@H]2O[C@H](C)C[C@H](N(C)C)[C@H]2O)[C@](C)(O)C[C@@H](C)C(=O)[C@H](C)[C@@H](O)[C@]1(C)O | inactive | inactive | inactive | inactive | inactive | -0.703% and -0.253% | inactive | inactive | inactive | inactive
O=C(O)CCC(=O)c1ccc(-c2ccccc2)cc1 | inactive | inactive | inactive | inactive | inactive | 11.9% | inactive | inactive | inactive | –
CNC1CCCN(c2c(F)cc3c(=O)c(C(=O)O)cn(C4CC4)c3c2OC)C1 (stereo not given) | inactive | inactive | inactive | inactive | inactive | -1.63% | inactive | inactive | inactive | inactive
CC(=O)OC(C)C[N+](C)(C)C (stereo not given) | inactive | inactive | inactive | inactive | inactive | -2.41% | inactive | inactive | inactive | inactive
